# Screen size: about 37,000 compounds; about 2,800 (7.6%) were called active. Not shown: some 1% with an inconclusive outcome. Only a selection was taken, and actives are over-represented in it overall. A number with no mark means an inactive call. Rule as the data show it: active = inhibition above about 80%; inconclusive = no clear call, values can overlap the other calls; inactive = below that.
# Assay: NOMO-1 AML cell viability reduction, primary screen, STK33 inhibitor project, CellTiter-Glo luminescence (AID 2330)
# Conditions: NOMO-1 AML viability, 72 h, active compounds read high, concentration not given here
row,Structure (SMILES),inhibition
1,C[C@@H]1CN([C@H](C)CO)C(=O)Cc2cc(NC(=O)Nc3cccc4ccccc34)ccc2O[C@@H]1CN(C)Cc1ccc(C(F)(F)F)cc1,105% (active)
2,COc1ccc(S(=O)(=O)N(C)C[C@H]2Oc3ccc(NS(C)(=O)=O)cc3C(=O)N([C@H](C)CO)C[C@H]2C)cc1,-0.557%
3,C[C@@H]1CN([C@H](C)CO)C(=O)c2cc(NC(=O)CCN3CCOCC3)ccc2O[C@H]1CN(C)Cc1ccc(Oc2ccccc2)cc1,5.92%
4,COc1ccc(CN(C)C[C@H]2Oc3ccc(NS(=O)(=O)c4c(C)noc4C)cc3CC(=O)N([C@H](C)CO)C[C@H]2C)cc1,5.72%
5,Cc1ccc(CC2C(=O)N(c3cccc(C(F)(F)F)c3)C(=O)C2C)cc1 (configuration not stated),54.7%
6,c1ccc2[nH]c(CSc3nc4ccccc4[nH]3)nc2c1,6.35%
7,C[C@H](CO)N1C[C@H](C)[C@H](CN(C)C)Oc2ccc(NC(=O)Nc3ccc(F)cc3)cc2CC1=O,-3.06%
8,C[C@H]1CN([C@@H](C)CO)C(=O)Cc2cc(NC(=O)CCCCCC(=O)Nc3ccccc3N)ccc2O[C@@H]1CN(C)Cc1ccncc1,19.5%
9,CCCCCCc1ccc(O)cc1O,108% (active)
10,C[C@@H]1CN([C@H](C)CO)C(=O)c2cc(NS(=O)(=O)c3cn(C)cn3)ccc2O[C@@H]1CN(C)Cc1ccc(C(=O)Nc2ccccc2N)cc1,20.1%
11,N#Cc1c(SCC(=O)Nc2ccccc2)ncc2cc3ccccc3nc12,110% (active)
12,COC(=O)c1scc(S(=O)(=O)C(C)(C)C)c1-n1cccc1,100% (active)
13,O=C(CSc1nccc(=O)[nH]1)Nc1ccc([N+](=O)[O-])cc1,11.7%
14,C[C@@H]1CN([C@@H](C)CO)C(=O)c2cc(NC(=O)Nc3cccc4ccccc34)ccc2O[C@@H]1CN(C)C(=O)Nc1cccc2ccccc12,76.6%
15,Cc1ccc(S(=O)(=O)Nc2ccc3c(c2)C(=O)N([C@@H](C)CO)C[C@@H](C)[C@H](CN(C)Cc2ccc(C(=O)O)cc2)O3)cc1,2.99%
16,COc1ccc(NC(=O)Nc2ccc3c(c2)CC(=O)N([C@H](C)CO)C[C@H](C)[C@H](CN(C)Cc2ccncc2)O3)cc1,-3.73%
17,CC1CCC(C(C)C)C(=O)/C1=C\c1ccc(NC(=O)CCC(=O)O)cc1 (configuration not stated),10%
18,C[C@@H]1CN([C@H](C)CO)C(=O)Cc2cc(NC(=O)Nc3ccc4c(c3)OCO4)ccc2O[C@@H]1CN(C)Cc1ccc(C(=O)Nc2ccccc2N)cc1,96.7% (active)
19,C[C@@H]1CN([C@@H](C)CO)C(=O)Cc2cc(NC(=O)Nc3ccc4c(c3)OCO4)ccc2O[C@@H]1CN(C)C(=O)Nc1ccc2c(c1)OCO2,9.09%
20,C[C@@H]1CN([C@@H](C)CO)C(=O)Cc2cc(NC(=O)Nc3ccc4c(c3)OCO4)ccc2O[C@@H]1CN(C)S(=O)(=O)c1ccc(Cl)cc1,30.8%
21,C[C@@H]1CN([C@H](C)CO)C(=O)c2cccc(NC(=O)Nc3cccc4ccccc34)c2O[C@@H]1CN(C)C(=O)Nc1cccc2ccccc12,10.3%
22,COc1ccc(S(=O)(=O)Nc2cccc3c2O[C@@H](CN(C)Cc2ccc(-c4ccccc4)cc2)[C@H](C)CN([C@H](C)CO)C3=O)cc1,22.4%
23,CN1CCN(CC(=O)Nc2sc3c(c2C#N)CCC(C(C)(C)C)C3)CC1 (configuration not stated),115% (active)

row,Structure (SMILES),inhibition
1,COc1cc(OC)cc(C2C(C#N)=C(N)OC(N)=C2C#N)c1,38.6%
2,O=C1NC(Cc2c[nH]c3ccccc23)C(=O)N2CCCC12 (configuration not stated),14.5%
3,COC(=O)c1c(NC(=O)c2cc(-c3ccccn3)nc3c(C)cc(C)cc23)sc(C)c1C,19.6%
4,Cc1noc(C)c1NC(=O)N(C)C[C@@H]1Oc2ccc(NS(C)(=O)=O)cc2C(=O)N([C@@H](C)CO)C[C@@H]1C,-15.6%
5,COc1cc(O)c2c(=O)c(O[C@@H]3O[C@@H](CO)[C@H](O)[C@H]3O[C@@H]3O[C@@H](C)[C@H](O)[C@@H](O)[C@H]3O)c(-c3ccc(O)cc3)oc2c1,16.7%
6,C[C@@H]1CN([C@@H](C)CO)C(=O)c2cccc(NC(=O)CCCCCC(=O)Nc3ccccc3N)c2O[C@H]1CN(C)C(=O)Nc1cccc2ccccc12,10.8%
7,COC(=O)c1ccccc1NC(=O)CSc1n[nH]c(-c2ccncc2)n1,19.3%
8,COC(=O)c1sc(SC)c(-c2ccn(S(=O)(=O)c3ccc(Cl)cc3)n2)c1C,-4.42%
9,C[C@H](CO)N1C[C@H](C)[C@@H](CN(C)S(=O)(=O)c2ccc(Cl)cc2)Oc2ccc(NS(=O)(=O)c3cn(C)cn3)cc2C1=O,13.1%
10,CC(C)NC(=O)N(C)C[C@H]1Oc2c(NS(=O)(=O)c3ccc(Cl)cc3)cccc2C(=O)N([C@@H](C)CO)C[C@H]1C,12.1%
11,C[C@H](CO)N1C[C@H](C)[C@@H](CN(C)Cc2ccccc2)Oc2ccc(NC(=O)Nc3ccc4c(c3)OCO4)cc2C1=O,1.03%
12,CN1C(=O)CC(c2ccccc2)C1=O (configuration not stated),14.7%
13,Cc1noc(C)c1NC(=O)Nc1ccc2c(c1)C(=O)N([C@H](C)CO)C[C@H](C)[C@@H](CN(C)Cc1ccc3c(c1)OCO3)OCCCC[C@@H](C)O2,0.0539%
14,O=C(Nc1ccccc1)Nc1ccc(C2SCCS2)cc1,89.9% (active)
15,COC(=O)C1=C(C)Nc2c(c(=O)n(C)c(=O)n2C)C1c1cccc(OCc2ccccc2)c1 (configuration not stated),7.28%
16,CCOC(=O)c1nnn2c1nc(N1CCN(c3ccccc3)CC1)c1ccccc12,101% (active)
17,O=C(CCn1cnc2ccccc2c1=O)Nc1cccc(C(F)(F)F)c1,-23.9%
18,O=C(CSc1nc2ccccc2o1)Nc1ccccn1,2.56%
19,COC(=O)c1ccc(NC(=O)CSc2nc(-c3ccccc3)cc(=O)[nH]2)cc1,0.0616%
20,C[C@@H]1CC[C@]2(C)[C@H](CC[C@@H](O)[C@]2(C)O)[C@@]1(C)CC(=O)c1ccoc1,9.78%
21,C[C@@H]1CN([C@H](C)CO)C(=O)Cc2cc(NS(=O)(=O)c3ccc(Cl)cc3)ccc2O[C@@H]1CN(C)S(=O)(=O)c1ccc(Cl)cc1,19.9%
22,CC(C)NC(=O)Nc1ccc2c(c1)C(=O)N([C@@H](C)CO)C[C@@H](C)[C@H](CN(C)Cc1ccc(Cl)c(Cl)c1)O2,44.5%
23,C[C@@H]1CN([C@@H](C)CO)C(=O)c2cc(NC(=O)C3CCCCC3)ccc2O[C@@H]1CN(C)S(=O)(=O)c1ccc(F)cc1,-1.45%

row,Structure (SMILES),inhibition
1,CC(=O)Nc1ccc(Nc2c3c4c(cccc4[nH]c2=O)C(=O)c2ccccc2-3)cc1,115% (active)
2,Cc1ccc(NC(=O)CSc2ncnc3sc(C)c(C)c23)cc1,11.3%
3,C[C@@H]1CN([C@@H](C)CO)C(=O)c2cc(NS(=O)(=O)c3ccccc3)ccc2O[C@@H]1CN(C)Cc1ccc(C(=O)O)cc1,28.2%
4,O=C(O)C1CC=CCC1C(=O)Nc1ccc(C(=O)N2CCCCC2)c(Cl)c1 (configuration not stated),2.77%
5,CC(C)NC(=O)Nc1cccc2c1O[C@H](CN(C)S(=O)(=O)c1ccccc1)[C@@H](C)CN([C@@H](C)CO)C2=O,6.74%
6,O=S(=O)(c1ccc(Cl)cc1)c1nc(-c2ccccc2F)oc1NCCN1CCOCC1,16.2%
7,Cc1ccnc(NC(c2cccc(Br)c2)c2ccc3ccc(C)nc3c2O)c1 (configuration not stated),126% (active)
8,Cc1ccc(S(=O)(=O)Nc2ccc3c(c2)CC(=O)N([C@H](C)CO)C[C@@H](C)[C@H](CN(C)Cc2ccc(C(F)(F)F)cc2)O3)cc1,108% (active)
9,Cc1ccc(S(=O)(=O)N(C)C[C@@H]2Oc3c(NC(=O)Nc4c(C)noc4C)cccc3C(=O)N([C@@H](C)CO)C[C@@H]2C)cc1,22.7%
10,C[C@H](CO)N1C[C@H](C)[C@@H](CN(C)Cc2ccc3c(c2)OCO3)Oc2ccc(NC(=O)Nc3ccc(F)cc3)cc2C1=O,-1.77%
11,COc1cc(/C=C/C(=O)O[C@@H]2O[C@H](CO[C@@H]3O[C@H](CO)[C@@H](O)[C@H](O)[C@H]3O)[C@@H](O)[C@H](O)[C@H]2OC(=O)/C=C/c2cc(OC)c(O)c(OC)c2)cc(OC)c1O,14.7%
12,Oc1ccc(CN2CCCC2)c2cccnc12,141% (active)
13,Cc1ccc(S(=O)(=O)Nc2ccc3c(c2)CC(=O)N([C@@H](C)CO)C[C@H](C)[C@H](CN(C)Cc2ccc(C(=O)Nc4ccccc4N)cc2)O3)cc1,139% (active)
14,Cc1cc(C)cc(OCC(=O)Nc2cccc(-c3nnc(-c4ccccc4)o3)c2)c1,42.7%
15,CC(C)=CCCC1(C)C=Cc2c(ccc3c2[nH]c2cc(O)c(C)cc23)O1 (configuration not stated),108% (active)
16,C[C@@H]1CN([C@H](C)CO)C(=O)c2cc(NC(=O)Nc3ccc(C(F)(F)F)cc3)ccc2O[C@H]1CN(C)C(=O)Nc1ccccc1,24.7%
17,C[C@@H]1CN([C@H](C)CO)C(=O)Cc2cc(NS(C)(=O)=O)ccc2O[C@H]1CN(C)S(=O)(=O)c1ccccc1,-9.84%
18,COc1ccc(C(=O)CSc2nc3ccc(OC)cc3[nH]2)cc1,3.9%
19,C[C@@H]1CN([C@H](C)CO)C(=O)c2cccc(NS(=O)(=O)c3ccc(Cl)cc3)c2O[C@@H]1CN(C)Cc1ccc(Cl)c(Cl)c1,33.7%
20,C[C@H]1CN([C@@H](C)CO)C(=O)c2cccc(NC(=O)CCCCCC(=O)Nc3ccccc3N)c2O[C@@H]1CN(C)S(=O)(=O)c1cn(C)cn1,5.62%
21,C[C@H](CO)N1C[C@H](C)[C@@H](CN(C)Cc2ccc(Cl)c(Cl)c2)Oc2c(NC(=O)C3CCCCC3)cccc2C1=O,102% (active)

# Source: PubChem BioAssay AID2330 (Broad Institute, 2010)
